Compounds with a hit are over-represented: about 7% of the library has one in this group of screens.
BAZ2B block: BAZ2B (human) inhibition | Potency, µM (highest dose often 114 µM), inactives show at the top dose activity change, negative = inhibition, hits mostly inhibitors | Q9UIF8 | 360,000 compounds, 4.4% hits | AlphaScreen BAZ2B-H3K14Ac peptide displacement; also: potency is read from the fitted curve at half-maximal effect; % is scaled to controls: 0 for no effect and ±100 for the full control effect; nearly all actives have a fitted effect of over 60% in size
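BAZ2B 50 nM plus b-H3(5-23)K14Ac 50 nM, PBS pH 7.4/0.01% Tween-20, 30 min RT; compound added (max 110 uM), 30 min RT; streptavidin donor/Ni-chelate acceptor beads 10 ug/mL final, 20 min dark; AlphaScreen read.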
JMJD2A Tudor: inhibitors of human JMJD2A Tudor domain. AlphaScreen JMJD2A-Tudor / H3K4me3 peptide binding. Potency, µM (series often up to 114 µM), for inactives: at the highest dose activity change, negative = inhibition, actives largely listed as inhibitors. 390,000 compounds, 4.4% hits; also: potency is read from the fitted curve at half-maximal effect; % is scaled to controls: 0 for no effect and ±100 for the full control effect; nearly all actives have a fitted effect of over 50% in size
GCN5L2 inh: blocks human GCN5L2 histone acetyltransferase; Potency, µM (top dose mostly 58.9 µM), inactives show at the highest dose activity change, negative = inhibition, hits mostly inhibitors; Q92830; GCN5L2 HAT assay, ThioGlo1 CoA-SH fluorescence; 390,000 compounds, 0.21% hits; AID 504327; also: potency is read from the fitted curve at half-maximal effect; % is scaled to controls: 0 for no effect and ±100 for the full control effect
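Titration-based screen in which CoA formation is detected via maleimide probe ThioGlo1 (50uM) turning fluorescent on thiol reaction; substrates H3(1-25) 75uM and acetyl-CoA 70uM, GCN5L2 20nM, 20 min incubation at room temperature.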
PI5P4K alpha inh: inhibitors of human PI5P4K alpha. P48426. PI5P4Kalpha enzyme, ADP-Glo luminescence, 60 min; hits give low values. max response, %. 330,000 compounds, 1.2% hits. AID 652105; active = max response of -50% or lower; inconclusive = between -30% and -50%; inactive = -30% or higher; also: value at the top dose of about 77 µM; % is scaled to controls: 0 for no effect and ±100 for the full control effect
Target sequence (P48426 whole entry, looked up): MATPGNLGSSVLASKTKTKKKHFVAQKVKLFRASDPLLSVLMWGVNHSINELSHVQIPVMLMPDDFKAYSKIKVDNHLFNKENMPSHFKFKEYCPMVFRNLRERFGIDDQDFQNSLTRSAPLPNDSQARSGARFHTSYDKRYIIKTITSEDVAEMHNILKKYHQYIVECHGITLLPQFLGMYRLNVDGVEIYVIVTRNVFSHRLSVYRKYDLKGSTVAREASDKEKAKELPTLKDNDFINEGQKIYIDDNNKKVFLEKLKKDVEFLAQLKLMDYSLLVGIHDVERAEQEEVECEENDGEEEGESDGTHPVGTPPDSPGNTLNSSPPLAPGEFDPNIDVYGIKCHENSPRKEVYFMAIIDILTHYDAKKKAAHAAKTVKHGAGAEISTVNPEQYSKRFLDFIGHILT
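ADP-Glo luminescence end-point read after a 60 min room-temperature kinase reaction of PI5P4Kalpha plus substrate, initiated with ATP at 5 microM final. Buffer: 0.038 M HEPES pH 7.4, EGTA, 0.1% CHAPS, 5% DMSO.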
PLK1 PBD block: inhibitors of human PLK1 polo-box domain binding | Plk1 PBD binding of FITC phosphopeptide, fluorescence polarization | Potency, µM, without a hit: max response, negative = inhibition, usual class: inhibitors | 360,000 compounds, 2.8% hits; also: potency is read from the fitted curve at half-maximal effect; series mostly up to about 57 µM; % is scaled to controls: 0 for no effect and ±100 for the full control effect; nearly all actives have a fitted effect of over 65% in size
HP1b chromo inh: HP1-beta chromodomain-methylated histone interaction inhibition | AlphaScreen HP1-beta / biotin-H3K9me3 peptide binding | Potency, µM (series often up to 114 µM), inactives show at the top dose activity change, negative = inhibition, actives largely listed as inhibitors | 390,000 compounds, 0.56% hits | AID 540317; also: potency is read from the fitted curve at half-maximal effect; nearly all actives have a fitted effect of over 70% in size
Target sequence (P83916 whole entry, looked up): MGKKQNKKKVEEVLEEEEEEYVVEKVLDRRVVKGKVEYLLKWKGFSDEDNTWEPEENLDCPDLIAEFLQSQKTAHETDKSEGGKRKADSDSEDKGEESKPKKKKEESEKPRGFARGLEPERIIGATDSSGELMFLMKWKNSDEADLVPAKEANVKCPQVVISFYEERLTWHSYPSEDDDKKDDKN
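HP1-beta protein (50 nM final) preincubated 30 min at room temperature with biotinylated H3(1-18)K9me3 peptide (50 nM) in PBS pH 7.4, 0.01% Tween-20, then compound added for 30 min. AlphaScreen streptavidin donor/nickel chelate acceptor beads (10 ug/mL final), 30 min dark, luminescence read.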
* marks the source's active call; other numbers are inactive results; u = inconclusive; x = not tested or not shown; ! = not active in a repeat; [ ] = dose if it differs, or a comment. Unless noted, calls follow the shape of the dose curve; as a rule, active = well fitted curve in the direction sought with a large enough effect; inconclusive = small, poorly fitted or top-dose-only effect, or another doubt; inactive = no such curve, though single readings can be large; an effect the other way counts as inactive or inconclusive.

SMILES | BAZ2B block | JMJD2A Tudor | GCN5L2 inh | PI5P4K alpha inh | PLK1 PBD block | HP1b chromo inh
COc1ccc(-c2n[nH]c(=S)n2/N=C/c2cccn2C)cc1 | -35.3% | 6.31µM* | -11.7% | -3.8 | -13.0% | u
O=C(NCc1ccccc1Cl)c1ccc2c(O)c(S(=O)(=O)c3ccccc3)c(=O)[nH]c2c1 | u | -9.2% | -15.3% | x | x | 25.7%
COc1ccc(C(=O)N/C(=C\c2ccco2)C(=O)NCCCn2ccnc2)cc1 | u | -28.3% | 65.5% | 0.7 | -12.2% | 4.5%
COc1ccc2c(=O)c3c(=O)n(Cc4ccco4)c(C(C)C)nc3oc2c1 | 6.8% | -12.5% | -11.0% | x | -13.8% | 22.2%
CN1C(=O)/C(=C2\SC(N3CCCCCC3)=NC2=O)c2ccccc21 | u | 39.8µM* | -5.1% | 2.3 | -11.2% | u
CCOc1ccc(NC(=O)C(CC)n2nc(C)c3c(C)n(-c4ccccc4)nc3c2=O)cc1 (stereo not drawn) | -38.4% | -20.6% | 3.4% | -0.9 | -5.8% | 49.4%
CCOC(=O)c1c(NC(=O)/C=C/C(=O)O)sc(C)c1-c1ccc(C(C)(C)C)cc1 | u | u | u | -2.7 | 21.2µM* | -14.6%
COc1ccc(CN2CCCC(C(=O)N3CCc4ccccc4C3)C2)cc1OC (stereo not drawn) | 89.1µM* | 22.4µM* | 0.8% | -1.0 | u | -6.5%
Cc1ccc(C2=NNC(=Nc3ccc(F)cc3)SC2)cc1 | u | u | -0.3% | -7.2 | u | u
N#C/C(=C\c1ccc([N+](=O)[O-])cc1)C(=O)NCCCn1ccnc1 | u | -15.5% | -27.3% | 0.7 | -28.6% | -9.1%
CCC1(CC)NC(=O)N(CC(=O)N2CCN(S(=O)(=O)c3cccc(F)c3)CC2)C1=O | -8.9% | 1.4% | 0.2% | 5.4 | -2.1% | 25.5%
N#Cc1nc(Nc2ccc(C(F)(F)F)cc2)nc(NC2CCCC2)n1 | x | -11.6% | x | x | x | x
CCC(C(=O)Nc1nc(C)c(C)s1)c1ccccc1 (stereo not drawn) | 50.1µM* | -23.4% | u | 1.5 | -0.1% | 11.0%
CC(C)CNC(=O)COC(=O)c1c2c(nc3ccccc13)/C(=C\c1cccs1)CC2 | x | 39.7% | x | -27.6 | -2.8% | 111.6%
CC(C)(C)n1cnc2cc(NS(=O)(=O)c3ccccc3)ccc21 | 7.6% | -16.1% | -16.9% | 3.1 | -6.2% | 36.7%
CCN1C(c2ccccc2)=C(c2ccccc2)S/C1=C/C=C1\SC(=S)N(C)C1=O | 2.51µM* | 8.91µM* | -3.7% | x | -12.7% | 11.2µM*
COc1cc(/C=C2\SC(=S)N(NC(=O)c3ccccc3O)C2=O)ccc1O | 28.2µM* | 20µM* | -3.7% | -61.9* | u | u
CCOc1cccc2sc(N(CCCN(C)C)C(=O)c3ccc(S(=O)(=O)N(CC)Cc4ccccc4)cc3)nc12 | u | 31.6µM* | -0.5% | 0.3 | 5.8% | -9.3%
COc1cc(CNC2CCCC2)cc(OC)c1OC | 3.2% | -14.1% | -8.2% | x | -4.0% | 15.1%
Cc1ccccc1NC(=O)c1ccc2c(c1)C(=O)N(CC(C)C)C2=O | 9.7% | -0.7% | -9.5% | -2.2 | -6.3% | 27.1%
O=C(O)CCC(=O)Nc1ccc(F)cc1 | 9.7% | -31.4% | -5.8% | -0.7 | -10.2% | 20.9%
C=CCSc1nccc(=O)[nH]1 | 6.5% | 50.1µM* | -0.3% | -18.3 | 13.4µM* | 22.0%
O=C(NCc1cccnc1)c1cc(C2CCCCN2C(=O)c2cccs2)on1 (stereo not drawn) | x | x | x | 5.7 | -4.0% | x
COc1ccc(S(=O)(=O)N2CCCCC2)cc1NS(=O)(=O)c1ccc(CNC(C)=O)cc1 | x | -11.0% | -3.3% | -8.4 | -17.2% | 18.2%
O=C(Nc1nc(-c2ccccn2)cs1)Nc1ccc(F)cc1F | -27.5% | 39.8µM* | -11.1% | -17.3 | 4.74µM* | u
SMILES | BAZ2B block | JMJD2A Tudor | GCN5L2 inh | PI5P4K alpha inh | PLK1 PBD block | HP1b chromo inh
COc1ccc(NC(=O)CSc2nnc(-c3nonc3NC(C)=O)n2-c2ccccc2)cc1 | -16.2% | -11.3% | -12.9% | x | x | 16.2%
CCOC(=O)C1=C[C@@H](C2CCCC2)N(S(=O)(=O)c2ccc([N+](=O)[O-])cc2)[C@H]1c1ccccc1 | x | x | x | -0.7 | 0.6% | x
Nc1ccc(/C=C/c2ccc(N)cc2S(=O)(=O)O)c(S(=O)(=O)O)c1 | x | x | 12.6µM* | x | x | x
COC(=O)c1cc(S(=O)(=O)N2CCN(c3ccc(C(C)=O)cc3)CC2)c[nH]1 | -6.4% | -11.3% | -0.1% | 0.0 | -10.8% | 19.7%
COc1cccc(/C=C/C(=O)OCC(=O)c2ccccc2)c1OC | x | 24.1% | -8.0% | 11.8 | -6.3% | 100.6%
CCc1nnc(NC(=O)CN2CCN(C3CCCCC3)CC2)s1 | u | 7.08µM* | -1.9% | x | -7.5% | -18.7%
Cn1c(CO)cnc1-c1ccccc1 | -4.4% | -2.1% | u | 2.2 | -1.1% | 28.6%
CC(C)(C)OC(=O)N1CC23CC(c4ccc(F)cc4)C(CC2S1(=O)=O)O3 (stereo not drawn) | x | -7.6% | x | x | x | 21.1%
CCc1ccc(CNC(=O)C2CCN(S(=O)(=O)N3CC(C)CC(C)C3)CC2)cc1 (stereo not drawn) | 50.1µM* | -9.6% | -3.1% | -0.6 | -3.7% | 25.9%
O=C(NC1CCCC1)c1c(O)nc2sccn2c1=O | 1.3% | -15.8% | -8.3% | -3.9 | -5.1% | 30.8%
NC(=O)c1cc[n+](CC(=O)c2ccc(NC(=O)c3ccccc3)cc2)cc1 | -15.1% | u | 3.2% | -17.1 | 23.8µM* | 19.1%
COc1ccccc1OCC(=O)NC1CCCc2ccccc21 (stereo not drawn) | 0.7% | -13.0% | -5.7% | 1.5 | 0.0% | -17.7%
Cc1cc(C(=O)Nc2cccc(/C=C/C(=O)O)c2)c(C)o1 | -37.7% | -19.6% | -5.2% | x | -4.4% | 8.2%
C=CCn1c(CSc2ccc(C)cc2)n[nH]c1=S | -24.6% | 12.5% | -2.8% | -4.7 | 1.7% | 62.8%
O=S(=O)(Nc1nc2ccccc2nc1Nc1ccc(N2CCOCC2)cc1)c1cc(Cl)ccc1Cl | -4.8% | u | -4.9% | -2.5 | 11.9µM* | -4.4%
CCN1CCN(CC(=O)N2N=C(c3ccc(OC)cc3)CC2c2ccc(OC)cc2)C(=O)C1=O (stereo not drawn) | -23.4% | 79.4µM* | -22.4% | -8.0 | 26.7µM* | -5.9%
CN(C)c1ccc(NC(=O)c2cccc(C(=O)Nc3ccc(N(C)C)cc3)n2)cc1 | 7.94µM* | 15.8µM* | -7.5% | -21.7 | -20.8% | 39.8µM*
COc1ccc(CNCCS(=O)(=O)NN2CCOCC2)cc1 | x | -23.0% | -16.6% | -63.2* | 9.47µM* | 36.3%
CCCCCC(=O)Nc1cccc(C2=NOC3(C2)C[C@@H](C(N)=O)N(C(=O)c2ccc(OC)cc2)C3)c1 (stereo partly drawn) | u | -34.5% | -14.8% | 1.3 | 0.4% | 10.4%
CCOC(=O)Cn1c2c(c(=N)c3c1CCC3)CCC2 | 58.0% | -0.9% | -3.6% | -4.6 | -6.3% | 57.0%
COc1cc(O)c(C(CCN2CCN(c3ccccc3)CC2)c2ccc(N(C)C)cc2)c(OC)c1 (stereo not drawn) | 7.94µM* | 10µM* | -10.1% | 1.9 | 4.4% | 20µM*

From PubChem BioAssay
